The campaign covered roughly 310,000 compounds. About 14,000 (4.5%) showed an effect of 50% or more. Effects have a minus sign here. The entries come from a sample that favours strong results as a whole.

The text below walks through data of PMC4336329 (PLoS ONE, 2015).
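Note: peak tail current of the secondary pulse compared with the same well before compound.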

Sequence of human ether-à-go-go-related gene (hERG) potassium channel (Q12809 whole entry, looked up): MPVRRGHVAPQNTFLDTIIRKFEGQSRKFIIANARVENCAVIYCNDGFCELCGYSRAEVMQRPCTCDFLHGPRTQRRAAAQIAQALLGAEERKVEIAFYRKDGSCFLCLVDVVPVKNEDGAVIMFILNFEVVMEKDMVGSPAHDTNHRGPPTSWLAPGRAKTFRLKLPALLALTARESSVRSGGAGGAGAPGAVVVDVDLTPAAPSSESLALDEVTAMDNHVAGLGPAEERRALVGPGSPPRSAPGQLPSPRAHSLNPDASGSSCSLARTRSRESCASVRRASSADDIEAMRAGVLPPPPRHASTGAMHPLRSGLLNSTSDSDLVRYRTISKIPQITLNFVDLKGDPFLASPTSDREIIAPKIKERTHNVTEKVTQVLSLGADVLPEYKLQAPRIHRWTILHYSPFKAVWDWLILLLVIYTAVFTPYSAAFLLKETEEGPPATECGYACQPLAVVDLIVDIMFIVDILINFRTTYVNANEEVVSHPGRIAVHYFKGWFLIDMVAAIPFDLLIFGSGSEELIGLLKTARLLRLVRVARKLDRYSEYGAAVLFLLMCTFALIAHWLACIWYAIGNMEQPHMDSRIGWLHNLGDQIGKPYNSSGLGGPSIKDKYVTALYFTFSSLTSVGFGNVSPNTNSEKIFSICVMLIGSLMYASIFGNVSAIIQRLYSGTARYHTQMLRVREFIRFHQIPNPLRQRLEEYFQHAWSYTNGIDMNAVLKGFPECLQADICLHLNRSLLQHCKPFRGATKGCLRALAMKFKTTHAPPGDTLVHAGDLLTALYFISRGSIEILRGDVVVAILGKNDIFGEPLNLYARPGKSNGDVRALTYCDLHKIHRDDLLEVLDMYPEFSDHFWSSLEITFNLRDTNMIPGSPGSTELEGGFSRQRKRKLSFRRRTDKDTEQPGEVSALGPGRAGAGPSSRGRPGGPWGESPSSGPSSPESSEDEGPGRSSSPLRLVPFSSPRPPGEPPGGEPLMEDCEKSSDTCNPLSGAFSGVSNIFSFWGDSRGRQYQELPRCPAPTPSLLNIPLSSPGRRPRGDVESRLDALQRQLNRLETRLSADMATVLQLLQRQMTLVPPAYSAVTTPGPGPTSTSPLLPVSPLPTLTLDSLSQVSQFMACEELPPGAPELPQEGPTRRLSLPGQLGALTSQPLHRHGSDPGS

The assay addresses human ether-à-go-go-related gene (hERG) potassium channel (human, UniProt Q12809). The assay is described as follows: primary screen, population patch clamp on CHO cells stably expressing hERG; higher = less effect of the substance.
In the case of `CC1(C)CC(=O)c2cc(N=C/C(C(=O)c3ccccc3)=C(\O)c3ccccc3)c(=O)oc2C1`, the “hERG current change (%, negative = inhibition) at 10uM” value is on record as 17.6%.

Regarding `Cc1ccc(S(=O)(=O)N2CCN(CC(=O)Nc3ccc([N+](=O)[O-])cc3)CC2)cc1C`, the “hERG current change (%, negative = inhibition) at 10uM” value is on record as -76.9%.

`CCOc1ccc(NC(=O)CSc2nnc(C)n2Cc2ccccc2)cc1`: the “hERG current change (%, negative = inhibition) at 10uM” value amounted to -16.4%.

As to `COC(=O)c1c(NC(=O)CCCC(=O)O)sc2c1CCCCC2`, the “hERG current change (%, negative = inhibition) at 10uM” value is recorded as 12.2%.

Regarding `O=C(Nc1cccc([N+](=O)[O-])c1)C12CC3CC(C1)CC(n1cnc([N+](=O)[O-])n1)(C3)C2`, the “hERG current change (%, negative = inhibition) at 10uM” value is on record as -67.8%.

On to `CCN(CC)c1ccc(NC(=O)c2cccnc2)c(C)c1`, for which the “hERG current change (%, negative = inhibition) at 10uM” value is on record as 26.9%.

For `CCOC(=O)C1=C(COC(=O)c2ccc(C)s2)NC(=O)NC1C` (stereo not shown), the “hERG current change (%, negative = inhibition) at 10uM” value stood at -5.32%.

With `COc1ccccc1C1c2ccc3ccccc3c2Oc2ncn(CCN(C)C)c(=N)c21` (stereo not shown), the “hERG current change (%, negative = inhibition) at 10uM” value was -61.8%.

On to `CC12CC3(C)CC(C)(C1)CC(C(=O)NC(=S)NC(C)(C)C)(C2)C3`, for which the “hERG current change (%, negative = inhibition) at 10uM” value was 13.3%.

For `NC(=O)Cn1cnc(-c2ccccc2)c1`, the “hERG current change (%, negative = inhibition) at 10uM” value worked out at 9.58%.

In the case of `CCOc1ccc(S(=O)(=O)N2CCOCC2)cc1NC(=O)CSCC(=O)Nc1cccc(C)c1`, the “hERG current change (%, negative = inhibition) at 10uM” value was -11.4%.

Take `Brc1ccc(CN2CCSCC2)cc1`: the “hERG current change (%, negative = inhibition) at 10uM” value is recorded as -65.1%.

As for `CCn1cc(C(=O)NCc2ccccc2)c(=O)c2cc(F)c(N3CCN(C(=O)c4ccco4)CC3)cc21`, the “hERG current change (%, negative = inhibition) at 10uM” value came to -39.6%.

Consider `Clc1ccc(C(c2ccc(Cl)cc2)n2cc[n+](CC(OCc3ccc(Cl)cc3Cl)c3ccc(Cl)cc3Cl)c2)cc1.[Cl-]` (stereo not shown), for which the “hERG current change (%, negative = inhibition) at 10uM” value is reported as -62.8%.

For the compound `CCOCCn1c(C(C)O)nc2ccccc21` (stereo not shown), the “hERG current change (%, negative = inhibition) at 10uM” value is given as 11.7%.

Take `COc1ccc(C(O)C(C)NC(C)C(O)c2ccc(OC)cc2)cc1` (stereo not shown): the “hERG current change (%, negative = inhibition) at 10uM” value is 4.3%.

Take `CCOC(=O)NNc1nncc2ccccc12.Cl`: the “hERG current change (%, negative = inhibition) at 10uM” value is listed as 2.17%.

As to `CNCc1c(OCc2ccccc2F)ccc2ccccc12.Cl`, the “hERG current change (%, negative = inhibition) at 10uM” value is -63.5%.

As to `Cc1cccc(N(Cc2cc3cc(C)ccc3[nH]c2=O)C(=O)c2cccs2)c1`, the “hERG current change (%, negative = inhibition) at 10uM” value was determined as 5.95%.

With `CC(C)(C)c1cc(CN2CCCC(O)C2)c(O)c(C(C)(C)C)c1` (stereo not shown), the “hERG current change (%, negative = inhibition) at 10uM” value is given as -13.9%.

With `O=C1C=C(/C=C/c2ccccc2)C[C@@H](c2ccc3c(c2)OCO3)C1`, the “hERG current change (%, negative = inhibition) at 10uM” value came out at 20%.

Regarding `Cc1ccccc1OCC(O)Cn1c(NCc2ccco2)nc2c1c(=O)n(C)c(=O)n2C` (stereo not shown), the “hERG current change (%, negative = inhibition) at 10uM” value is reported as -52.1%.

Regarding `CCOc1ccc(S(=O)(=O)N2CCN(Cc3ccc4c(c3)OCO4)CC2)cc1Cl`, the “hERG current change (%, negative = inhibition) at 10uM” value was -8.94%.

Take `O=C(NS(=O)(=O)Nc1ccc(Cl)cc1)c1c[nH]c2ccccc12`: the “hERG current change (%, negative = inhibition) at 10uM” value was found to be 23.2%.

Take `Cc1ccc(C2=NN(S(C)(=O)=O)C(c3ccc4c(c3)OCO4)C2)cc1` (stereo not shown): the “hERG current change (%, negative = inhibition) at 10uM” value was found to be -2%.

For `CCCC(=O)N1CCN(Cc2nc3cc([N+](=O)[O-])ccc3n2C)CC1`, the “hERG current change (%, negative = inhibition) at 10uM” value was -36.8%.

As to `COc1ccc(C(=O)N2CCCC(Nc3ccc(C)c(C)c3)C2)c(OC)n1` (stereo not shown), the “hERG current change (%, negative = inhibition) at 10uM” value is -17.7%.

`Oc1c(Br)cc(Cl)cc1C=Nc1ccc(N2CCOCC2)cc1`: the “hERG current change (%, negative = inhibition) at 10uM” value is given as 19.6%.

In the case of `CCc1ccccc1NC(=O)CN(C)S(=O)(=O)c1ccc(-c2ccc(=O)[nH]n2)s1`, the “hERG current change (%, negative = inhibition) at 10uM” value is reported as -74.8%.

With `O=C(NCc1ccco1)C1CCCN(S(=O)(=O)c2cccc3cccnc23)C1` (stereo not shown), the “hERG current change (%, negative = inhibition) at 10uM” value is reported as 0.148%.

Turning to `Cc1ccc(NC(=O)Cn2c(=O)n(Cc3ccco3)c(=N)c3c4c(sc32)COC(C)(C)C4)cc1`, the “hERG current change (%, negative = inhibition) at 10uM” value is given as -7.76%.

For the compound `Cn1cc(CN2CCC(O)CC2)c(-c2ccc(Oc3ccccc3)cc2)n1`, the “hERG current change (%, negative = inhibition) at 10uM” value was -23.7%.

On to `CCCCOc1ccc(CCN)cc1Cl.Cl`, for which the “hERG current change (%, negative = inhibition) at 10uM” value is -13.7%.

With `O=C(CSc1ncnc2c1nnn2Cc1ccccc1F)NCC1CCCO1` (stereo not shown), the “hERG current change (%, negative = inhibition) at 10uM” value was determined as -2.7%.

As to `CCOc1ccc(OCCC(=O)OCC(=O)Nc2ccc3c(c2)OCCO3)cc1`, the “hERG current change (%, negative = inhibition) at 10uM” value is on record as -5.02%.

As for `Cc1cc(C)c2oc(-c3ccc(C)c(NC(=S)NC(=O)/C=C/c4ccco4)c3)nc2c1`, the “hERG current change (%, negative = inhibition) at 10uM” value is given as 11.2%.

`CCN(CC(=O)Nc1cc(Cl)ccc1C)C(=O)c1cc([N+](=O)[O-])ccc1N1CCOCC1`: the “hERG current change (%, negative = inhibition) at 10uM” value is listed as -18.5%.

As for `CC(C)OCCCN(C)C1CCN(S(=O)(=O)c2csc(C(N)=O)c2)CC1`, the “hERG current change (%, negative = inhibition) at 10uM” value stood at 13.1%.

On to `COc1ccc(NC(=O)CSc2nnc3n2CCCCC3)cc1`, for which the “hERG current change (%, negative = inhibition) at 10uM” value is 8.17%.

As for `CCCc1cc(=O)oc2cc(C)cc(OCC(=O)NCCCN3CCOCC3)c12`, the “hERG current change (%, negative = inhibition) at 10uM” value amounted to -7.61%.

As to `Cc1ccc(NS(=O)(=O)c2ccc(NC(=O)[C@@H]3CCCC[C@@H]3C(=O)O)cc2)c(C)c1`, the “hERG current change (%, negative = inhibition) at 10uM” value was 18%.

For the compound `COC(=O)c1ccccc1NC(=O)COC(=O)CO/N=C(\C)c1ccc2c(c1)OCO2`, the “hERG current change (%, negative = inhibition) at 10uM” value came out at 21%.

Regarding `CC(=O)Nc1ccc(SC[C@H](Cc2ccccc2)N2CC[C@@H](C(C)(C)C)CCC2=O)cc1`, the “hERG current change (%, negative = inhibition) at 10uM” value is listed as 5.23%.

For the compound `O=S(=O)(NC(=S)NC1CCCCC1)c1ccc(Br)cc1`, the “hERG current change (%, negative = inhibition) at 10uM” value turned out to be 9.58%.

`O=C(Cc1ccc([N+](=O)[O-])cc1)N1CCc2ccccc2C1`: the “hERG current change (%, negative = inhibition) at 10uM” value is -17.7%.

Regarding `CCOC(=O)N1CCN(c2c(N3CCN(c4cc(C)ccc4C)CC3)c(=O)c2=O)CC1`, the “hERG current change (%, negative = inhibition) at 10uM” value is -15.1%.

Take `COCCN(C(=O)CCC(=O)Nc1ccccn1)C(C(=O)NC(C)C)c1ccc(Cl)cc1` (stereo not shown): the “hERG current change (%, negative = inhibition) at 10uM” value is -5.58%.

Turning to `CCCn1c(N2CCN(C(=O)N3CCCCC3)CC2)nc2ccccc21.Cl`, the “hERG current change (%, negative = inhibition) at 10uM” value is on record as -20.4%.

Turning to `O=C(NCC1CCCO1)C1CCN(C2CCN(CCCC3CCCC3)CC2)CC1` (stereo not shown), the “hERG current change (%, negative = inhibition) at 10uM” value is reported as -58%.

In the case of `COc1ccc(CC(=O)N2CCc3cc(OC)c(OC)cc3C2)cc1`, the “hERG current change (%, negative = inhibition) at 10uM” value was determined as -6.59%.

Take `O=C1c2ccccc2C(=O)N1CCCc1nc2ccccc2c(=O)n1CCCn1ccnc1`: the “hERG current change (%, negative = inhibition) at 10uM” value is -65%.

On to `Cc1ccc(OCc2ccc(C(=O)N3CCOCC3)cc2)cc1C`, for which the “hERG current change (%, negative = inhibition) at 10uM” value is on record as -12.7%.

Turning to `CCCCC(CC)CNC(=O)c1cccs1` (stereo not shown), the “hERG current change (%, negative = inhibition) at 10uM” value is reported as 8.33%.

As for `COc1cc(C)c(Cl)cc1S(=O)(=O)NCCN1CCOCC1`, the “hERG current change (%, negative = inhibition) at 10uM” value stood at 15.9%.

On to `Cc1ccc(S(=O)(=O)N2CCOCC2)cc1NC(=O)CSc1ccc(Cl)cc1`, for which the “hERG current change (%, negative = inhibition) at 10uM” value is given as -51.3%.

In the case of `O=C1[C@@H]2[C@H](C(=O)N1O)[C@H]1C=C[C@@H]2C1`, the “hERG current change (%, negative = inhibition) at 10uM” value was -5.3%.

Turning to `CCOC(=O)c1ccc(NC(=S)N2CCC(O)CC2)cc1`, the “hERG current change (%, negative = inhibition) at 10uM” value was 18%.

`O=C(C1CCCN1C(=O)c1cccs1)N1CCN(Cc2ccc3c(c2)OCO3)CC1` (stereo not shown): the “hERG current change (%, negative = inhibition) at 10uM” value was -6.29%.

Take `CC(C)=CCCC(C)CN1CCC(N2CCC(C(=O)N3CCCC3)CC2)CC1` (stereo not shown): the “hERG current change (%, negative = inhibition) at 10uM” value was -74.8%.

For the compound `COCCCNC(=O)CSc1nc2ccccc2c(=O)n1CCCN1CCCCC1`, the “hERG current change (%, negative = inhibition) at 10uM” value was 2.04%.

For the compound `O=C(c1ccccc1)n1ccn(-c2ccccc2)c1=S`, the “hERG current change (%, negative = inhibition) at 10uM” value is on record as -14.9%.
